{
  "source": "PubChem BioAssay",
  "note": "Several values for one entry are separate records, joined by “and”; a condition that tells them apart may be missing. Equal values may be shown once. Activity calls are given as the source filed them. No rule for the calls is given here. Starred links: 1 amine or outer side, 2 acyl side, 3 side chain; linkers in the order of their positions; H or OH if unused. Positions of bridges follow the written chain, without caps; N, C: chain ends. Non-standard residues stand in square brackets, D forms with d. Residues, ends and D or L forms follow the SMILES beside them. ξ: configuration not given here. *: point of attachment. ΔAla(E,3-NHCONH2) = NC(=O)N/C=C(/N)C(=O)O; X1 = NC1=NCCC(C(N[*:1])C(=O)[*:2])N1; ξβ3hOrn = NCCCC(N)CC(=O)*; Dap = NC[CH](N)C(=O)O",
  "data": [
    {"tested_on": "Aerobactin synthetase IucA (Klebsiella pneumoniae hvKP1)", "assay": "Biochemical IucA enzyme inhibition primary screen of the Spectrum library (AID 1346200);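 also: 100% = wells without compound and 0% = wells lacking enzyme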", "conditions": "malachite green pyrophosphate, A620, at 8 µM, stronger effect = lower value", "values": [
      {"molecule": "COc1c2c(cc3occ(-c4ccc5c(c4)OCO5)c(=O)c13)OC(C)(C)C=C2", "activity remaining": "111% (inactive)"},
      {"molecule": "Nc1ccc(C(=O)O)c(O)c1", "note": "(tested in a mixture with another compound)", "activity remaining": "86.3% (inactive)"},
      {"molecule": "CCC(C)C(NC)C(=O)O", "note": "(stereo not given)", "activity remaining": "116% (inactive)"},
      {"molecule": "O=C(O)c1cc(=O)c2cccc(O)c2[nH]1", "activity remaining": "97.3% (inactive)"},
      {"molecule": "OC1C(O)C(O)C(O)C(O)C1O", "note": "(stereo not given)", "activity remaining": "103% (inactive)"},
      {"molecule": "O=c1cc(-c2ccccc2)oc2c(O)c(O)ccc12", "activity remaining": "92.5% (inactive)"},
      {"molecule": "CC(=O)OC(C)(C)[C@@H]1Cc2cc3ccc(=O)oc3cc2O1", "activity remaining": "95.5% (inactive)"},
      {"molecule": "NCCCC(N)CC(=O)NCC1NC(=O)C(CO)NC(=O)C(N)CNC(=O)C(C2CCN=C(N)N2)NC(=O)/C(=C\\NC(N)=O)NC1=O", "note": "(stereo not drawn) (H-[Dap]S[Dap](ξβ3hOrn)[ΔAla(E,3-NHCONH2)][X1]; lactam 1-C; configuration not given here)", "activity remaining": "101% (inactive)"},
      {"molecule": "NC(Cc1ccc(F)cc1)C(=O)O", "note": "(stereo not given)", "activity remaining": "124% (inactive)"},
      {"molecule": "c1ccc(CN(CC2=NCCN2)c2ccccc2)cc1", "activity remaining": "120% (inactive)"},
      {"molecule": "Cc1c(S(=O)(=O)O)oc2c1C(=O)C(=O)c1c-2ccc2c1CCCC2(C)C", "activity remaining": "127% (inactive)"},
      {"molecule": "COc1ccc2cc(CCC(C)=O)ccc2c1", "activity remaining": "99.8% (inactive)"},
      {"molecule": "CO[C@H]1C[C@H](O[C@H]2[C@H](C)[C@@H](OC3O[C@H](C)C[C@H](N(C)C)[C@H]3O)[C@@H](C)C[C@]3(CO3)C(=O)[C@H](C)[C@@H](O)[C@@H](C)[C@@H](C)OC(=O)[C@@H]2C)O[C@@H](C)[C@@H]1O", "note": "(stereo not given in full)", "activity remaining": "107% (inactive)"},
      {"molecule": "COc1ccc2c(c1)[C@@]1(C)CCC(=O)C[C@H]1CC2", "activity remaining": "101% (inactive)"},
      {"molecule": "COC(=O)Nc1nc2ccc(C(=O)c3ccccc3)cc2[nH]1", "activity remaining": "104% (inactive)"},
      {"molecule": "CCC(C)C(=O)OC1[C@@H]2CC3=C4CC(=O)O[C@@H](c5ccoc5)[C@]4(C)CCC3C(C)(C2=O)[C@@H](CC(=O)OC)C1(C)C", "note": "(stereo not given in full)", "activity remaining": "125% (inactive)"},
      {"molecule": "NC(=O)NC(=O)Cc1ccccc1", "activity remaining": "93% (inactive)"},
      {"molecule": "CC12CCC3C(CC3(C)C)C(C)(CCC1=O)O2", "note": "(stereo not given)", "activity remaining": "119% (inactive)"},
      {"molecule": "O=C(O)c1cn(-c2ccc(F)cc2)c2cc(N3CCNCC3)c(F)cc2c1=O", "activity remaining": "118% (inactive)"},
      {"molecule": "CCN(CC)CCOC(=O)C(c1ccccc1)c1ccccc1", "activity remaining": "112% (inactive)"},
      {"molecule": "CC(=O)O[C@H]1CC[C@@]2(C)C(CC[C@]3(C)C2CC=C2C4CC(C)(C)CC[C@]4(C)CC[C@]23C)C1(C)C", "note": "(stereo not given in full)", "activity remaining": "102% (inactive)"},
      {"molecule": "CC(C)(Oc1ccc(Cl)cc1)C(=O)O", "activity remaining": "122% (inactive)"},
      {"molecule": "C/C=C(/C(=C/C)c1ccc(O)cc1)c1ccc(O)cc1", "activity remaining": "115% (inactive)"},
      {"molecule": "CC(CC(O)C1OC1(C)C)[C@@H]1CCC2(C)C3=CCC4C(C)(C)C(=O)CCC4(C)C3CC[C@@]12C", "note": "(stereo not given in full)", "activity remaining": "102% (inactive)"},
      {"molecule": "CC1=C(/C=C/C(C)=C/C=C/C(C)=C/CO)C(C)(C)CCC1", "activity remaining": "105% (inactive)"},
      {"molecule": "COc1ccccc1/C=C\\C(=O)O", "activity remaining": "90.4% (inactive)"},
      {"molecule": "CC(=O)OC1CCC23CC1(C)CCC2C(C)(C)CC3OC(C)=O", "note": "(stereo not given)", "activity remaining": "105% (inactive)"},
      {"molecule": "COc1cc(/C=C/C(=O)O)ccc1O", "activity remaining": "100% (inactive)"},
      {"molecule": "CC(=O)NCc1c(I)c(NC(C)=O)c(I)c(C(=O)O)c1I", "activity remaining": "98.7% (inactive)"},
      {"molecule": "C=C1C2=CC(=O)O[C@@H](c3ccoc3)[C@]2(C)CCC1[C@@]1(C)C=CC(=O)C(C)(C)[C@@H]1CC(=O)OC", "note": "(stereo not given in full)", "activity remaining": "100% (inactive)"},
      {"molecule": "COc1c2c(cc3c1OCO3)C13C=C[C@H](OC)CC1N(C2)CC3O", "note": "(stereo not given in full)", "activity remaining": "107% (inactive)"},
      {"molecule": "Cc1ccc(C(=O)C(C)CN2CCCCC2)cc1", "note": "(stereo not given)", "activity remaining": "113% (inactive)"},
      {"molecule": "CC1=CC(=O)c2ccccc2C1=O", "activity remaining": "117% (inactive)"},
      {"molecule": "CC(C)(C)CC(C)(C)c1ccc(O)c(Cc2ccc(Cl)cc2Cl)c1", "activity remaining": "110% (inactive)"},
      {"molecule": "NC(Cc1cc(I)c(Oc2ccc(O)c(I)c2)c(I)c1)C(=O)O", "note": "(stereo not given)", "activity remaining": "97.1% (inactive)"},
      {"molecule": "CC(=O)[C@H]1CCC2C3C[C@H](C)C4=CC(=O)CC[C@]4(C)C3[C@@H](O)C[C@@]21C", "note": "(stereo not given in full)", "activity remaining": "101% (inactive)"},
      {"molecule": "CC12CCC3c4ccc(OCc5ccccc5)cc4CCC3C1C[C@@H](O)[C@@H]2O", "note": "(stereo not given in full)", "activity remaining": "119% (inactive)"},
      {"molecule": "C#CCCCCCCCCCCCC(O)CC(O)CO", "note": "(stereo not given)", "activity remaining": "98.4% (inactive)"},
      {"molecule": "CN(C)CCC(c1ccc(Br)cc1)c1ccccn1", "note": "(stereo not given)", "activity remaining": "123% (inactive) and 96.1% (inactive)"},
      {"molecule": "Nc1ccn(C2O[C@H](CO)[C@@H](O)[C@@H]2O)c(=O)n1", "note": "(stereo not given in full)", "activity remaining": "93.2% (inactive)"}
    ]}
  ]
}
